In PubChem BioAssay (EPA / NIEHS):
The source made the active and inactive calls. Rule for the calls: active = hit-call score of the fitted dose curve at least 0.9, where 1 is the maximum; inactive = score below 0.9.

Legend:
Settings in all cases: mRNA level, 48 h; actives raise or lower the signal
[1] = read-out: Interleukin 6 (IL6), IL6 (gene 3569); experiment: LTEA_HepaRG_IL6: Life Technologies and Expression Analysis (LTEA) Assay for Interleukin 6 (IL6) using HepaRG (AID 2283509)
Procedure, shortened: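 HepaRG, ~100,000 cells/well, 48 h pre-culture; serum-free induction medium; cmpd 8-pt half-log from 100 uM, 0.5% DMSO, duplicate, 48 h. Lysis in RLT, TaqMan qRT-PCR; gain or loss vs DMSO.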

[2] = read-out: Interleukin 6 Receptor (IL6R), IL6R (gene 3570); experiment: LTEA_HepaRG_IL6R: Life Technologies and Expression Analysis (LTEA) Assay for Interleukin 6 Receptor (IL6R) using HepaRG (AID 2283510)
Procedure, shortened: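 Differentiated human HepaRG cells, plated 48 h then switched to serum-free induction medium, were dosed in duplicate for 48 h at eight half-log concentrations up to 100 uM in 0.5% DMSO. IL6R mRNA quantified by qRT-PCR, normalized to ACTB/GAPDH/POLR2A; bidirectional fit versus DMSO.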

[3] = read-out: Potassium channel subfamily K member 1 (KCNK1), KCNK1 (gene 3775); experiment: LTEA_HepaRG_KCNK1: Life Technologies and Expression Analysis (LTEA) Assay for Potassium channel subfamily K member 1 (KCNK1) using HepaRG (AID 2283511)
Procedure, shortened: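 Gain or loss of KCNK1 mRNA is the read-out, quantified by qRT-PCR against three housekeeping genes after 48 h chemical treatment of human HepaRG liver cells. Concentrations ran from 100 uM downward in half-log steps, vehicle 0.5% DMSO.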

[4] = read-out: Keratin 19 (KRT19), KRT19 (gene 3880); experiment: LTEA_HepaRG_KRT19: Life Technologies and Expression Analysis (LTEA) Assay for Keratin 19 (KRT19) using HepaRG (AID 2283512)
Procedure, shortened: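 Readout is qRT-PCR of KRT19 mRNA, normalized to ACTB, GAPDH and POLR2A, from HepaRG cells treated 48 h with eight-point half-log dilutions topping at 100 uM. Activity in either direction is scored relative to 0.5% DMSO vehicle.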

[5] = read-out: JUN Transcription Factor, JUN (gene 3725); experiment: LTEA_HepaRG_JUN: Life Technologies and Expression Analysis (LTEA) Assay for JUN Transcription Factor using HepaRG (AID 2283513)
Procedure, shortened: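 Differentiated HepaRG cells were exposed to chemicals for 48 h in serum-free induction medium, 8 concentrations from 100 uM in half-log steps, 0.5% DMSO vehicle, in duplicate. JUN mRNA was quantified by TaqMan qRT-PCR, normalized to ACTB, GAPDH, POLR2A.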

[6] = read-out: Lipase C (LIPC), LIPC (gene 3990); experiment: LTEA_HepaRG_LIPC: Life Technologies and Expression Analysis (LTEA) Assay for Lipase C (LIPC) using HepaRG (AID 2283514)
Procedure, shortened: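 Read-out is LIPC transcript level by TaqMan qRT-PCR, normalized to three housekeeping genes, after 48 h chemical treatment of human HepaRG liver cells. Curves span eight concentrations topping at 100 uM; activity in either direction scored relative to 0.5% DMSO.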

[7] = read-out: Lipoprotein lipase (LPL), LPL (gene 4023); experiment: LTEA_HepaRG_LPL: Life Technologies and Expression Analysis (LTEA) Assay for Lipoprotein lipase (LPL) using HepaRG (AID 2283515)
Procedure, shortened: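 Read-out is LPL transcript level by qRT-PCR, normalized to three housekeeping genes and fitted bidirectionally against the DMSO control. Human HepaRG cells received chemicals for 48 h at up to 100 uM.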

[8] = read-out: MicroRNA 122 (MIR122), gene 406906; experiment: LTEA_HepaRG_MIR122: Life Technologies and Expression Analysis (LTEA) Assay for MicroRNA 122 (MIR122) using HepaRG (AID 2283516); note: the transcript read is the microRNA miR-122
Procedure, shortened: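 Differentiated human HepaRG cells were exposed 48 h in serum-free induction medium to eight half-log concentrations (top 100 uM, 0.5% DMSO). Transcript level was measured by TaqMan qRT-PCR, normalized to ACTB, GAPDH and POLR2A, and fitted bidirectionally versus DMSO.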

[9] = read-out: matrix metalloproteinase-10 (MMP10), MMP10 (gene 4319); experiment: LTEA_HepaRG_MMP10: Life Technologies and Expression Analysis (LTEA) Assay for matrix metalloproteinase-10 (MMP10) using HepaRG (AID 2283517)
Procedure, shortened: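 Gain or loss of MMP10 mRNA is fitted relative to the 0.5% DMSO vehicle. The human hepatic line HepaRG receives a 48-hour serum-free exposure, in duplicate, with a maximum concentration of 100 uM.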

MYC, MYC (gene 4609) = experiment: LTEA_HepaRG_MYC: Life Technologies and Expression Analysis (LTEA) Assay for MYC using HepaRG (AID 2283518)
Procedure, shortened: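 Expression changes were scored by TaqMan qRT-PCR with ACTB, GAPDH and POLR2A normalization. Cultures in serum-free induction medium received duplicate 8-point concentration series, highest 100 uM, for 48 h; DMSO (0.5%) served as baseline.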

[10] = read-out: matrix metalloproteinase-3 (MMP3), MMP3 (gene 4314); experiment: LTEA_HepaRG_MMP3: Life Technologies and Expression Analysis (LTEA) Assay for matrix metalloproteinase-3 (MMP3) using HepaRG (AID 2283519)
Procedure, shortened: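 HepaRG, human; 48 h dosing, 8 conc. (max 100 uM, half-log), duplicate, 0.5% DMSO. Readout: MMP3 transcript by Fluidigm TaqMan qRT-PCR, ACTB/GAPDH/POLR2A-normalised. Gain or loss fitted vs DMSO.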

[11] = read-out: Paternally Expressed 10 (PEG10), PEG10 (gene 23089); experiment: LTEA_HepaRG_PEG10: Life Technologies and Expression Analysis (LTEA) Assay for Paternally Expressed 10 (PEG10) using HepaRG (AID 2283520)
Procedure, shortened: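 Differentiated HepaRG cells, plated 48 h then switched to serum-free induction medium, were exposed in duplicate for 48 h to eight half-log concentrations topping at 100 uM in 0.5% DMSO. PEG10 mRNA was quantified by TaqMan qRT-PCR, normalised to ACTB, GAPDH and POLR2A.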

[12] = read-out: Protein phosphatase 2A (PPP2R4), PTPA (gene 5524); experiment: LTEA_HepaRG_PPP2R4: Life Technologies and Expression Analysis (LTEA) Assay for Protein phosphatase 2A (PPP2R4) using HepaRG (AID 2283522)
Procedure, shortened: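 Differentiated HepaRG cells in serum-free induction medium were exposed in duplicate for 48 h to eight concentrations, top 100 uM with half-log dilutions, in 0.5% DMSO. PPP2R4 mRNA was quantified by TaqMan qRT-PCR, normalized to ACTB, GAPDH and POLR2A.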

[13] = read-out: Phosphatase and tensin (PTEN), PTEN (gene 5728); experiment: LTEA_HepaRG_PTEN: Life Technologies and Expression Analysis (LTEA) Assay for Phosphatase and tensin (PTEN) using HepaRG (AID 2283523)
Procedure, shortened: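 Read-out is PTEN transcript level by multiplexed TaqMan qRT-PCR after 48 h chemical treatment of human HepaRG cultures in serum-free induction medium. Concentrations spanned 100 uM downward in half-log steps, 0.5% DMSO throughout; activity fitted in both directions against vehicle.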

[14] = read-out: solute carrier (SLC22A1), SLC22A1 (gene 6580); experiment: LTEA_HepaRG_SLC22A1: Life Technologies and Expression Analysis (LTEA) Assay for solute carrier (SLC22A1) using HepaRG (AID 2283524)
Procedure, shortened: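 HepaRG (human liver line), 48 h dosing in serum-free induction medium; 8 conc., half-log down from 100 uM, 0.5% DMSO vehicle, duplicates. Endpoint: SLC22A1 mRNA, qRT-PCR, housekeeping-normalized; gain/loss fit vs DMSO.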

[15] = read-out: Pyruvate Dehydrogenase Kinase 4 (PDK4), PDK4 (gene 5166); experiment: LTEA_HepaRG_PDK4: Life Technologies and Expression Analysis (LTEA) Assay for Pyruvate Dehydrogenase Kinase 4 (PDK4) using HepaRG (AID 2283525)
Procedure, shortened: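 In this multiplexed human HepaRG expression assay, cells are treated 48 h with test chemicals across an eight-point range starting at 100 uM. PDK4 mRNA changes, normalized to ACTB/GAPDH/POLR2A, are fitted in both directions relative to vehicle.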

[16] = read-out: NAD(P)H dehydrogenase [quinone] 1 (NQO1), NQO1 (gene 1728); experiment: LTEA_HepaRG_NQO1: Life Technologies and Expression Analysis (LTEA) Assay for NAD(P)H dehydrogenase [quinone] 1 (NQO1) using HepaRG (AID 2283526)
Procedure, shortened: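 Differentiated HepaRG cells, plated 48 h and then switched to serum-free induction medium, were exposed in duplicate for 48 h to 8-point half-log concentrations up to 100 uM in 0.5% DMSO. mRNA measured by qRT-PCR, normalized to ACTB, GAPDH, POLR2A; bidirectional fit versus DMSO.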

[17] = read-out: Nuclear factor erythroid 2-related factor 2 (Homo sapiens) (UniProt Q16236); experiment: LTEA_HepaRG_NFE2L2: Life Technologies and Expression Analysis (LTEA) Assay for Nuclear factor erythroid 2-related factor 2 (NFE2L2) Transcription Factor using HepaRG (AID 2283527)
Procedure, shortened: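 Transcript level of NFE2L2 is the read-out, measured by microfluidic TaqMan qRT-PCR and normalized to three housekeeping genes. Human HepaRG cultures received test chemical for 48 h at up to 100 uM in half-log steps. Gain or loss of signal is fitted relative to 0.5% DMSO.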

[18] = read-out: succinate dehydrogenase complex iron sulfur subunit B (SDHB), SDHB (gene 6390); experiment: LTEA_HepaRG_SDHB: Life Technologies and Expression Analysis (LTEA) Assay for succinate dehydrogenase complex iron sulfur subunit B (SDHB) using HepaRG (AID 2283528)
Procedure, shortened: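 HepaRG cells (~100,000/well, plated 48 h) exposed in duplicate for 48 h in serum-free induction medium to 8-point half-log series from 100 uM in 0.5% DMSO; mRNA by qRT-PCR normalised to ACTB, GAPDH, POLR2A; bidirectional fit versus DMSO.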

[19] = read-out: Nuclear factor NF-kappa-B p105 subunit (Homo sapiens) (UniProt P19838); experiment: LTEA_HepaRG_NFKB1: Life Technologies and Expression Analysis (LTEA) Assay for Nuclear Factor Kappa B Subunit 1 (NFKB1) using HepaRG (AID 2283521)
Procedure, shortened: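 Differentiated human HepaRG cells in serum-free induction medium with 0.5% DMSO were exposed for 48 h to eight half-log concentrations, top 100 uM, in duplicate. NFKB1 mRNA measured by Fluidigm TaqMan qRT-PCR, normalised to ACTB, GAPDH and POLR2A; bidirectional fit versus DMSO.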

Measured: AC50

Sequence of Nuclear factor erythroid 2-related factor 2 (Homo sapiens) (Q16236 whole entry, looked up): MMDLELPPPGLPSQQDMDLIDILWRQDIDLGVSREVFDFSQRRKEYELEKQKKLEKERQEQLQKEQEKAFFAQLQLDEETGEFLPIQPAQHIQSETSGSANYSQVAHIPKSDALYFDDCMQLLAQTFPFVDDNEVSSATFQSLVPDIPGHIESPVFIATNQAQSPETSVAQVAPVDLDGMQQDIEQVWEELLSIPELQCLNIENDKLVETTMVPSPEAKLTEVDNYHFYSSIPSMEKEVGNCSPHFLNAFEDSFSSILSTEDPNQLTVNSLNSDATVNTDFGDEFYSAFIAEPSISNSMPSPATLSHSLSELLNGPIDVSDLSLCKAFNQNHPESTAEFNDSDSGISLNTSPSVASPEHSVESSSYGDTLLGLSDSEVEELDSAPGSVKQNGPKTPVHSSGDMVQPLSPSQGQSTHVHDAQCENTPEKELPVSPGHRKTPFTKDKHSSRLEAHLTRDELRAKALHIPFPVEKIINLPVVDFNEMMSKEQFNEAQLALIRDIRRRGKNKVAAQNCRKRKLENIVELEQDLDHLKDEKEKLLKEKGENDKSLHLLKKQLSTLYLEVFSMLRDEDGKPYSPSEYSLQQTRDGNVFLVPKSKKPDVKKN
Sequence of Nuclear factor NF-kappa-B p105 subunit (Homo sapiens) (P19838 whole entry, looked up): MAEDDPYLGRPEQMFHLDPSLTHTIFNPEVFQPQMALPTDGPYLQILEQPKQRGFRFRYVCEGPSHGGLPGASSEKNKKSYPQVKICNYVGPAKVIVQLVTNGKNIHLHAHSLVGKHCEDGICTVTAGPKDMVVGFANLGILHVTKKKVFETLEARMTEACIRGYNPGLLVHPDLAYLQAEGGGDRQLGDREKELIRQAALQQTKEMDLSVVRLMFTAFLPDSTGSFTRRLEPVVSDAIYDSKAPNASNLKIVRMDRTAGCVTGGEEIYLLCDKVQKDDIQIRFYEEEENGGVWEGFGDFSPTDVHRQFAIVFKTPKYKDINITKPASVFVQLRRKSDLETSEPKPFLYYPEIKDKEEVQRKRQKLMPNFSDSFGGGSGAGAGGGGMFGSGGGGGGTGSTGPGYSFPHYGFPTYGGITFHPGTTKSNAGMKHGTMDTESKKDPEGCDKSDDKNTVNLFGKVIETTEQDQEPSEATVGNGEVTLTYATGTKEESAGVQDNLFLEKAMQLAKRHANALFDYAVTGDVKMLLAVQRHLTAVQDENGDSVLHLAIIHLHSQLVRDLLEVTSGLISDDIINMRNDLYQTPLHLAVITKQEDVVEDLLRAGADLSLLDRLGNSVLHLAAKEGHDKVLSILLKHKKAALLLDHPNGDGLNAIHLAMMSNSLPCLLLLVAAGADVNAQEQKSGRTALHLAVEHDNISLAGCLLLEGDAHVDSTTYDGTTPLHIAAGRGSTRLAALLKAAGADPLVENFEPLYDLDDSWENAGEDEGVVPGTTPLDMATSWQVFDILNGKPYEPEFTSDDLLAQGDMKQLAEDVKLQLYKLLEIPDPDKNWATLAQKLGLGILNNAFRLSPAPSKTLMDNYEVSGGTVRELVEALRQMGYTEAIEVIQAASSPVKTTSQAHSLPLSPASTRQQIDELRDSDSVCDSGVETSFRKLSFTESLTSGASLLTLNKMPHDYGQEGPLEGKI

Oc1ccc2c(c1)-c1ccccc1C2
active: [4] 25 µM | [7] 25.2 µM | MYC, MYC (gene 4609) 33.3 µM | [15] 25.2 µM | [17] 21.4 µM
not listed: [19]
inactive: all other assays above

COc1ccc2sc(C(=O)Nc3nnn[nH]3)c(OC(C)C)c2c1
active: [3] 28.1 µM | [7] 12.7 µM | [8] 80.2 µM | MYC, MYC (gene 4609) 38 µM | [10] 27.1 µM | [11] 35.8 µM | [14] 97.4 µM | [15] 32.5 µM | [17] 27.6 µM
not listed: [19]
inactive: all other assays above

CC(C)CCCCCCOC(=O)c1ccc(C(=O)OCCCCCCC(C)C)c(C(=O)OCCCCCCC(C)C)c1
not listed: [19]
inactive: all other assays above

NC(=O)NO
not listed: [2]
inactive: all other assays above

CC/C(=C\C(=N/O)C(N)=O)C(C)[N+](=O)[O-] (centres undefined)
not listed: [19]
inactive: all other assays above

CC(C)CCCCCCCOC(=O)CCCCC(=O)OCCCCCCCC(C)C
not listed: [19]
inactive: all other assays above
